Settings in all cases: mRNA level, 48 h; actives raise or lower the signal
Read-out in test [1]: Early growth response protein 1 (EGR1) transcription factor, EGR1 (gene 1958)
Briefly: LTEA_HepaRG_EGR1: Life Technologies and Expression Analysis (LTEA) Assay for Early growth response protein 1 (EGR1) transcription factor using HepaRG (AID 2283490). The procedure, abridged:
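Differentiated human HepaRG cells in serum-free induction medium were exposed in duplicate for 48 h to eight concentrations (top 100 uM, half-log steps) in 0.5% DMSO. EGR1 mRNA was quantified by qRT-PCR, normalized to ACTB, GAPDH and POLR2A, and fitted bidirectionally versus DMSO.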

Read-out in test [2]: Ezrin (EZR), EZR (gene 7430)
Briefly: LTEA_HepaRG_EZR: Life Technologies and Expression Analysis (LTEA) Assay for Ezrin (EZR) using HepaRG (AID 2283491). The procedure, abridged:
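Gain or loss of EZR mRNA is scored relative to 0.5% DMSO in human HepaRG cultures treated 48 h with test chemicals in duplicate, eight half-log concentrations from 100 uM.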

Read-out in test [3]: Cytochrome P450 3A7 (Homo sapiens) (UniProt P24462)
Briefly: LTEA_HepaRG_CYP3A7: Life Technologies and Expression Analysis (LTEA) Assay for CYP3A7 using HepaRG (AID 2283492). The method in brief: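 Cells were thawed, plated, cultured 48 h, then treated for a further 48 h with chemicals (eight-point half-log series from 100 uM, 0.5% DMSO). RNA was isolated and CYP3A7 expression quantified by qRT-PCR normalised to ACTB, GAPDH and POLR2A.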

Read-out in a further test: CYP3A5 (gene 1577)
Briefly: LTEA_HepaRG_CYP3A5: Life Technologies and Expression Analysis (LTEA) Assay for CYP3A5 using HepaRG (AID 2283493). The procedure, abridged:
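mRNA induction or loss of CYP3A5 assessed in HepaRG after 48 h dosing, 100 uM top concentration, duplicate wells; TaqMan qRT-PCR with ACTB, GAPDH, POLR2A normalization; 0.5% DMSO as negative control.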

Read-out in test [4]: Fatty Acid-Binding Protein 1 (FABP1), FABP1 (gene 2168)
Briefly: LTEA_HepaRG_FABP1: Life Technologies and Expression Analysis (LTEA) Assay for Fatty Acid-Binding Protein 1 (FABP1) using HepaRG (AID 2283494). The method in brief:
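Differentiated human HepaRG cells were exposed in duplicate for 48 h in serum-free induction medium to 8-point half-log concentration series topping at 100 uM in 0.5% DMSO. FABP1 mRNA measured by TaqMan qRT-PCR, normalized to ACTB/GAPDH/POLR2A; bidirectional fit versus DMSO.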

Read-out in test [5]: Cytochrome P450 4A22 (Homo sapiens) (UniProt Q5TCH4)
Briefly: LTEA_HepaRG_CYP4A22: Life Technologies and Expression Analysis (LTEA) Assay for Cytochrome P450 4A22 (CYP4A22) using HepaRG (AID 2283495). The method in brief: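 Cryopreserved HepaRG cells, plated and cultured 48 h, then switched to serum-free induction medium and treated 48 h (duplicates, up to 100 uM, half-log steps, 0.5% DMSO). Expression change of CYP4A22 was fitted bidirectionally against vehicle.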

Read-out in test [6]: Cytochrome P450 7A1 (Homo sapiens) (UniProt P22680)
Briefly: LTEA_HepaRG_CYP7A1: Life Technologies and Expression Analysis (LTEA) Assay for Cytochrome P450 7A1 (CYP7A1) using HepaRG (AID 2283496). The procedure, abridged:
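Gene expression endpoint in human HepaRG liver cells treated for 48 h with test chemicals (up to 100 uM, 0.5% DMSO). Values come from bidirectional concentration-response fitting versus DMSO.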

Read-out in test [7]: Glutathione S-Transferase (GSTA2), GSTA2 (gene 2939)
Briefly: LTEA_HepaRG_GSTA2: Life Technologies and Expression Analysis (LTEA) Assay for Glutathione S-Transferase (GSTA2) using HepaRG (AID 2283497). The method in brief:
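Human HepaRG cells, plated 48 h, then exposed in serum-free induction medium for 48 h to eight half-log concentrations up to 100 uM in 0.5% DMSO, duplicate. GSTA2 mRNA by qRT-PCR, normalized to ACTB/GAPDH/POLR2A; bidirectional fit versus DMSO.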

Read-out in test [8]: Glutamate-cysteine ligase catalytic (GCLC), GCLC (gene 2729)
Briefly: LTEA_HepaRG_GCLC: Life Technologies and Expression Analysis (LTEA) Assay for Glutamate-cysteine ligase catalytic (GCLC) using HepaRG (AID 2283498). The procedure, abridged: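 Differentiated human HepaRG cells, plated 48 h then switched to serum-free induction medium, were exposed in duplicate for 48 h to 8 half-log concentrations topping at 100 uM in 0.5% DMSO. GCLC mRNA was quantified by qRT-PCR against ACTB, GAPDH and POLR2A.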

Read-out in test [9]: growth arrest and DNA damage 45 (GADD45G), GADD45G (gene 10912)
Briefly: LTEA_HepaRG_GADD45G: Life Technologies and Expression Analysis (LTEA) Assay for growth arrest and DNA damage 45 (GADD45G) using HepaRG (AID 2283499). The method in brief: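 Human hepatic HepaRG line treated 48 h with chemicals (eight concentrations, half-log steps from 100 uM); transcript induction or repression of GADD45G scored by qRT-PCR versus DMSO vehicle.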

Read-out in test [10]: Glutamate-cysteine ligase regulatory (GCLM), GCLM (gene 2730)
Briefly: LTEA_HepaRG_GCLM: Life Technologies and Expression Analysis (LTEA) Assay for Glutamate-cysteine ligase regulatory (GCLM) using HepaRG (AID 2283500). The procedure, abridged:
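Human liver HepaRG cultures receive test chemicals for 48 hours at up to 100 uM in 0.5% DMSO. GCLM expression is measured by qRT-PCR and analysed for increases or decreases against vehicle.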

Read-out in test [11]: Heat shock 70 kDa protein 1 (HSPA1A), gene 3303
Briefly: LTEA_HepaRG_HSPA1A: Life Technologies and Expression Analysis (LTEA) Assay for Heat shock 70 kDa protein 1 (HSPA1A) using HepaRG (AID 2283502). The method in brief: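 HSPA1A induction in human HepaRG liver cells is measured after 48 h of chemical treatment (100 uM maximum, 0.5% DMSO vehicle). Expression comes from qRT-PCR normalized to endogenous controls.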

Read-out in test [12]: Hypoxia-inducible factor 1-alpha (Homo sapiens) (UniProt Q16665)
Briefly: LTEA_HepaRG_HIF1A: Life Technologies and Expression Analysis (LTEA) Assay for Hypoxia-inducible factor 1 (HIF1A) Trancription factor using HepaRG (AID 2283503). The method in brief:
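HepaRG, 48 h exposure, 8-pt half-log series from 100 uM, 0.5% DMSO vehicle, duplicates. Readout: HIF1A transcript by qRT-PCR (Fluidigm array), housekeeping-normalised. Bidirectional curve fit vs DMSO baseline.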

Read-out in test [13]: 3-Hydroxy-3-Methylglutaryl-CoA Synthase 2 (HMGCS2), HMGCS2 (gene 3158)
Briefly: LTEA_HepaRG_HMGCS2: Life Technologies and Expression Analysis (LTEA) Assay for 3-Hydroxy-3-Methylglutaryl-CoA Synthase 2 (HMGCS2) using HepaRG (AID 2283504). The procedure, abridged:
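Expression of HMGCS2 in human HepaRG liver cells is measured by qRT-PCR 48 h after dosing (highest 100 uM, half-log series, 0.5% DMSO). Values come from bidirectional concentration-response fitting with DMSO as baseline.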

Read-out in another test: HGF (gene 3082)
Briefly: LTEA_HepaRG_HGF: Life Technologies and Expression Analysis (LTEA) Assay for Hepatocyte Growth Facto (HGF) using HepaRG (AID 2283505). The procedure, abridged:
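Gain or loss of HGF mRNA in human HepaRG liver cells after 48 h chemical exposure; eight concentrations up to 100 uM with 0.5% DMSO vehicle, quantified by TaqMan qRT-PCR.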

Read-out in test [14]: Insulin Like Growth Factor 1 (IGF1), IGF1 (gene 3479)
Briefly: LTEA_HepaRG_IGF1: Life Technologies and Expression Analysis (LTEA) Assay for Insulin Like Growth Factor 1 (IGF1) using HepaRG (AID 2283506). The method in brief:
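Using human HepaRG liver cells, IGF1 transcript induction or suppression is measured 48 h after dosing across eight concentrations capped at 100 uM. Values derive from bidirectional concentration-response fitting with DMSO as baseline.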

Read-out in test [15]: Intercellular Adhesion Molecule 1 (ICAM1), ICAM1 (gene 3383)
Briefly: LTEA_HepaRG_ICAM1: Life Technologies and Expression Analysis (LTEA) Assay for Intercellular Adhesion Molecule 1 (ICAM1) using HepaRG (AID 2283507). The procedure, abridged: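 Gain or loss of transcript in HepaRG hepatic cells is quantified by qRT-PCR after 48 h chemical exposure (up to 100 uM, half-log steps), with DMSO as baseline.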

Read-out in test [16]: Insulin-like growth factor-binding protein 1 (IGFBP1), IGFBP1 (gene 3484)
Briefly: LTEA_HepaRG_IGFBP1: Life Technologies and Expression Analysis (LTEA) Assay for Insulin-like growth factor-binding protein 1 (IGFBP1) using HepaRG (AID 2283508). The procedure, abridged: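 mRNA induction or loss was quantified by qRT-PCR after 48 h chemical exposure of human HepaRG cells, with 0.5% DMSO as vehicle and baseline. Concentration-response over eight points up to 100 uM.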

Read-out in test [17]: Interleukin 6 (IL6), IL6 (gene 3569)
Briefly: LTEA_HepaRG_IL6: Life Technologies and Expression Analysis (LTEA) Assay for Interleukin 6 (IL6) using HepaRG (AID 2283509). The procedure, abridged:
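Differentiated human HepaRG cells, plated 48 h then switched to serum-free induction medium, were exposed in duplicate for 48 h to eight half-log concentrations up to 100 uM in 0.5% DMSO. IL6 mRNA measured by qRT-PCR, normalized to ACTB/GAPDH/POLR2A.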

Read-out in test [18]: Glutathione S-transferase M3 (GSTM3), GSTM3 (gene 2947)
Briefly: LTEA_HepaRG_GSTM3: Life Technologies and Expression Analysis (LTEA) Assay for Glutathione S-transferase M3 (GSTM3) using HepaRG (AID 2283501). The method in brief:
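Changes in GSTM3 expression, an oxidative-stress marker, were scored by bidirectional curve fitting against 0.5% DMSO vehicle. Human HepaRG cultures received chemicals for 48 h in duplicate, highest concentration 100 uM with half-log dilutions.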

The source made the active and inactive calls. How the source made its calls: active means hit-call score of the fitted dose curve at least 0.9, where 1 is the maximum; inactive means score below 0.9.

A word on the AC50: it is the concentration giving half of the maximal activity seen.

Chain of Cytochrome P450 3A7 (Homo sapiens) (P24462 whole entry, looked up): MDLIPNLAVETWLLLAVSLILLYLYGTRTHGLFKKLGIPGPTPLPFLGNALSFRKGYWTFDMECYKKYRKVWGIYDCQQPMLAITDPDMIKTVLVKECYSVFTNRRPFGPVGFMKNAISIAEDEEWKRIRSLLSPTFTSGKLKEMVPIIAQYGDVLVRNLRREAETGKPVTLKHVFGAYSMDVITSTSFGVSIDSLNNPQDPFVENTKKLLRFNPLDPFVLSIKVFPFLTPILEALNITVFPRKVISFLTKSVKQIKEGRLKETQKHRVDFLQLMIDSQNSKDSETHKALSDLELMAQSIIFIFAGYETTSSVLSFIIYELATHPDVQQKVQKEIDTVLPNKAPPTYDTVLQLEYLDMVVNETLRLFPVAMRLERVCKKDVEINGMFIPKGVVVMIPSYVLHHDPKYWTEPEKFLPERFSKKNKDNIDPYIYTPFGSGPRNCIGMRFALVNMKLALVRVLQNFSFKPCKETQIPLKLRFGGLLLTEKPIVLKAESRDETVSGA
Chain of Hypoxia-inducible factor 1-alpha (Homo sapiens) (Q16665 whole entry, looked up): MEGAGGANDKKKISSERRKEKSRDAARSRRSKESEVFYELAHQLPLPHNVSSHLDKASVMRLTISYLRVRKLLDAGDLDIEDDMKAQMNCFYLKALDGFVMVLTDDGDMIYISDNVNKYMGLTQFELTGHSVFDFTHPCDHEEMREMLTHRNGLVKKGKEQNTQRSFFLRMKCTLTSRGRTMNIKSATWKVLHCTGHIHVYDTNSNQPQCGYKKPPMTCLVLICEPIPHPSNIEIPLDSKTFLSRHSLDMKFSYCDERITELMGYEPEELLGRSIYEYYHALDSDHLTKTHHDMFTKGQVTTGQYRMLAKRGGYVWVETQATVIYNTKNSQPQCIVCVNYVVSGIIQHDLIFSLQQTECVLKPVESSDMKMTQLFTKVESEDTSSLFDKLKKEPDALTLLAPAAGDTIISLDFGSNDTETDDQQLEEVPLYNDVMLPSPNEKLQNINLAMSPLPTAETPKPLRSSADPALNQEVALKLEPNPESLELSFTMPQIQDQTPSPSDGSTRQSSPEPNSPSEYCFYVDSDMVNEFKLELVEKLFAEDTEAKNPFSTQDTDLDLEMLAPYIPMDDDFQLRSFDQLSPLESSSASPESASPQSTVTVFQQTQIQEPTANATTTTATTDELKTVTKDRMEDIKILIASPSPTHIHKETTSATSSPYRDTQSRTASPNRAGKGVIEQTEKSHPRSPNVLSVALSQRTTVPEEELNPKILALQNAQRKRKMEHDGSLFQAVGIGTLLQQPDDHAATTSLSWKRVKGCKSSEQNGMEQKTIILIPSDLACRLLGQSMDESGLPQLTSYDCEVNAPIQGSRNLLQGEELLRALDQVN

As to `CC(C)(C)c1cc(/C=C2\SC(N)=NC2=O)cc(C(C)(C)C)c1O`, the AC50 in test [1] is 50 µM (active); in test [3], 27.6 µM (active); with CYP3A5 (gene 1577), 93.5 µM (active); in [4] it was 14.8 µM (active); in test [6], 25.2 µM (active); in test [7], 91.4 µM (active). In addition, the AC50 in [8] is 14.5 µM (active); in test [9], 21.5 µM (active); in test [12] it was 68.8 µM (active); in [13], 50 µM (active); with HGF (gene 3082), 24.5 µM (active); in test [14] it was 93.3 µM (active). For the same molecule, the AC50 in [15] was 29.9 µM (active); in test [16] it was 85.1 µM (active); in [17] it was 29.8 µM (active). The call in test [2], in test [5], in test [10] and in test [11] was inactive.
In the case of `CN(C)C(=O)C1(N2CCCCC2)CCN(CC[C@@]2(c3ccc(Cl)c(Cl)c3)CN(C(=O)c3ccccc3)CCO2)CC1`, the AC50 was 53.1 µM (active) in test [1]; 60.6 µM (active) in [2]; 24.7 µM (active) in test [3]; 17 µM (active) in test [4]; 25.2 µM (active) in test [6]; 88.3 µM (active) in [8]. Moreover, the AC50 in test [9] was 37.8 µM (active); in test [10] it was 88.3 µM (active); in test [11] it was 15.2 µM (active); in [12], 33.1 µM (active); in test [13], 68.6 µM (active); in test [14], 90.9 µM (active). In addition, the results for the AC50 in test [15], in [16] and in test [17] were 47.2 µM (active), 21.6 µM (active) and 22.1 µM (active), respectively. Besides, the call (in the test with CYP3A5 (gene 1577); in test [5]) was inactive.
In the case of `COCC(C)OCC(C)OCC(C)O` (stereo not given), the call (in test [1]; in [2]; in [3]; with CYP3A5 (gene 1577); in [4]; in test [5]) was inactive. Besides, the outcome in test [6], in [7], in test [8], in test [9], in test [10] and in test [18] was inactive. Also, the molecule was classed as inactive in test [11], in test [12], in test [13], in [14], in test [15] and in [16]. The result in [17] was inactive.

The record behind these values is PubChem BioAssay (EPA / NIEHS).
